Laboratory results reported in ChEMBL document CHEMBL3988442, “University of Dundee, Small-Polar-MMV Screening Library” (2021).
The whole screen tested about 48,000 compounds, of which about 13,000 (27%) showed an effect of 50% or more. This is one part of the list.

Tested on: Wolbachia pipientis
Experiment: Anti-Wolbachia Cell-Based Screen
Type: functional
Parameters: scale not given: in the data most compounds retested in dose-response had high values
Conditions: 5 µM

Structure (SMILES) | Percent Effect
CC(C)(O)c1cn(C2CCN(C(=O)CCC(F)(F)F)CC2)nn1 | 13.09%
CC(NC(=O)Cn1ccc(=O)n(C)c1=O)c1ccccc1F (configuration not stated) | 122%
CC(C)CN1C(=O)C2(CCN(Cc3ccsc3)C2)c2ccccc21.O=C(O)C(F)(F)F (configuration not stated) | 118.8%
O=C(N1CCc2ccccc2CC1)C1(O)Cc2ccccc2C1 | 1.099%
COc1ccc(CNCc2ccnc(N3CCOCC3)c2)c(OC)c1 | -1.923%
CCOC1CCN(C(=O)c2cc(-c3ccc(Cl)cc3)on2)CC1 | -1.009%
Cn1ncc2c(NCCC34CCCN3CCC4)nc(C3CCCC3)nc21 | 4.055%
Cc1cc(C#N)ccc1S(=O)(=O)N1CCN(C)Cc2ccccc21 | 3.182%
CCC[C@@H]1CN(Cc2nnc(-c3cccc(F)c3)o2)C[C@H]1NC(C)=O | -4.818%
Cc1c(C2CCCN(C(=O)c3ccncc3)C2)n2c(nc1=O)CCC2.Cl (configuration not stated) | 99.59%
CCSc1cc(C(=O)N(CC(F)F)C(C)C)ccn1 | -6.776%
Fc1ccc(-c2nc(CNC3CCc4ncnn4C3)co2)cc1 (configuration not stated) | 119.4%
Cc1sc2nc(SC(C)c3nc(C(C)(C)C)no3)nc(N)c2c1C (configuration not stated) | 10.97%
CN(C)c1nccc(NCc2cc(-c3ccco3)n[nH]2)n1 | 126.3%
CC(=O)N1CCC(N2CCN3C(=O)N(c4ccccc4)C[C@H]3C2)CC1 | -6.558%
Cc1nn(C)c(Oc2ccc(Cl)cc2)c1CN1CCOC(CN)C1 (configuration not stated) | -15.91%
Cc1ccc(OCCC(=O)NCCCN2CCCC2=O)c(C)c1 | -5.078%
CNC(=O)c1cnc(/C=C/c2cc(OC)c(O)c(OC)c2)s1 | -7.095%
CCOCc1cnc2n1CCN(Cc1cccs1)C2C.O=C(O)C(F)(F)F (configuration not stated) | 10.91%
Cl.Cl.O=C([C@H]1CCCN1)N1CC2(CCNCC2)c2cc(Cl)ccc21 | 99.27%
Fc1ccc(C2(NCc3ccccc3)CCOCC2)cc1 | -10.48%
COC(=O)N1CCCC(C(=O)NCCc2c[nH]c3cc(C)ccc23)C1 (configuration not stated) | 127.8%
CCC(=O)N1CCN(c2ccc(C(=O)OC)cc2)CC1C (configuration not stated) | -6.169%
CN(CCO)Cc1nnc(C2CCN(C(=O)c3ccccc3)CC2)n1C | 8.451%
O=S(=O)(NCCN1CCOCC1)c1cncc(Cl)c1 | -2.689%
O=C(O)C(F)(F)F.O=C(c1cnccn1)N1C[C@@H]2CCN(c3cnccn3)C[C@@H]2C1 | 21.49%

Structure (SMILES) | Percent Effect
CN(Cc1c(F)cccc1Cl)C(=O)c1cnn(CCN2CCOCC2)c1 | -8.866%
Cn1c(NCCN2CCCCCC2)c(C#N)c(=O)n(C)c1=O | 6.229%
CN(Cc1ccc(N(C)C)cc1)C(=O)CS(=O)(=O)c1ccc(Cl)cc1 | -13.85%
Cc1cccc(-n2cc(CN3CCN(C)[C@@H]4CS(=O)(=O)C[C@@H]43)cn2)c1 | -4.421%
Cc1nc(C)n(C2CCCN(C(=O)c3ccc(NC4CC4)nc3)C2)n1 (configuration not stated) | 0.453%
CCCc1nc(C)c(C(=O)NC2CCN(CC(N)=O)CC2)s1 | 7.483%
C=C(C)CN(c1cn[nH]c1)S(=O)(=O)c1cccc(C#N)c1 | -12.41%
CN1CCOC(CNCc2cnc(C(C)(C)C)s2)C1 (configuration not stated) | 83.62%
CN(C)c1nc(CNC(=O)Nc2cccc([S+](C)[O-])c2)cs1 (configuration not stated) | 95.39%
O=C(CN1CCCC1CCCO)NCc1ccccn1 (configuration not stated) | 111.1%
O=C(NCCn1nc(-n2cncn2)ccc1=O)c1ccccc1Br | 41.16%
COc1ccccc1OC(C)CNC(=O)c1cnc[nH]1 (configuration not stated) | 110.3%
Cn1cccc1C(=O)NCc1cnc2n1CCN(CC1CC1)C2.O=C(O)C(F)(F)F | -11%
CO[C@@H]1CCN(c2ncc(F)cn2)[C@H]1Cc1cnn(C)c1 | 112%
CCC(=O)N1CCCC1c1nc(N(C)C)ncc1-c1ccc(Cl)cc1 (configuration not stated) | 84.51%
Cc1ccc(CN2C[C@H]3CN(CC4CCN(C)CC4)C(=O)[C@H]3C2)s1 | -10.19%
CCc1nc(C2CCCN(C(=O)NC3CC3)C2)no1 (configuration not stated) | 109.2%
c1cc(CN2CCc3cncnc3C2)c2c(c1)OCCO2 | 51.63%
Cn1ccnc1C1CCN(CCC2CCOC2)CC1 (configuration not stated) | -2.458%
Cc1cccc(C(C(=O)N(C)Cc2ccon2)N(C)C)c1 (configuration not stated) | 3.369%
Cc1ccsc1C(=O)NCC1COCc2c(C)nnn2C1 (configuration not stated) | -4.017%
CC(Cn1cccn1)NC(=O)C1=Cc2ccccc2OC1 (configuration not stated) | 2.492%
COc1ccccc1CN1CC[C@]2(C[C@@H](OCC(=O)N(C)C)CO2)C1.O=C(O)C(F)(F)F | -8.079%
CC(C)CN1CCCC1c1ccc(C(=O)Nc2cc[nH]n2)s1 (configuration not stated) | 6.388%
CC(C)c1n[nH]c(C2CN(Cc3ccno3)CCO2)n1 (configuration not stated) | 2.718%
COc1c(F)cc(NCC(=O)NC(C)(C#N)C2CC2)cc1F (configuration not stated) | -10.88%

Structure (SMILES) | Percent Effect
O=C1N(c2ccc(F)cc2)Cc2nc(=O)n(Cc3cccc(Cl)c3)n21 | -4.998%
Cc1cn([C@@H]2CC3(CCNCC3)OC[C@@]2(C)O)c(=O)[nH]c1=O | 120.3%
CCCc1ccc(C(=O)N2CCc3c(nc(C)nc3N(C)C)C2)cc1 | 96.2%
Cc1nc(O)cc(C2CCN(C(=O)C(C)Cn3nc(C)nc3C)CC2)n1 (configuration not stated) | -10.44%
CN(Cc1ccc(F)cc1)C(=O)CN1CCCC(Cn2cncn2)C1 (configuration not stated) | -5.404%
Cc1noc(-c2cccnc2N(C)Cc2ccc([S+](C)[O-])cc2)n1 (configuration not stated) | 9.143%
OCCOc1ccc(NCc2cccnc2)cn1 | 7.993%
Cc1ccc(N2CCCC(N3CCN(CC(F)F)CC3)C2=O)cc1 (configuration not stated) | -21.44%
CC1CN(S(=O)(=O)c2ccc(F)cc2F)c2cccnc2O1 (configuration not stated) | -5.201%
O=C(O)C(F)(F)F.O=C(c1ccco1)N1CCOCC2(C1)CN(c1cccnc1)C(=O)CO2 (configuration not stated) | 102.4%
O=C(NC1CC1)[C@H]1COC[C@H]2CN(c3ncc(F)cn3)C[C@H]21 | -1.694%
Cc1nc(N2CCCCC2)ncc1-c1cc(O)[nH]n1 | 24.53%
O=C(c1cc(F)ccc1F)C1CCN(C(=O)c2cnccn2)CC1 | 120.4%
Cc1ccn(-c2ccccc2NCc2cccnc2C)n1 | -1.379%
O=S1(=O)C[C@@H]2[C@H](C1)N(Cc1cccc(O)c1)CCN2CC1CC1 | -9.844%
CC(C)(NCc1cccc(O)c1)c1ccc2c(c1)OCO2 | 4.523%
COC(=O)c1cccn1C1CCN(C(=O)c2cc(C)ccc2O)CC1 | -6.759%
COCCNC(=O)C1CN(Cc2nccs2)Cc2ccnn2C1.O=C(O)C(F)(F)F.O=C(O)C(F)(F)F (configuration not stated) | -2.959%
Cc1nn(CC(=O)O)c(C)c1NS(=O)(=O)c1cccc2ccccc12 | 85.86%
COCCN1CCOCC2(CCCN(Cc3cccc(F)c3)C2)C1.O=C(O)C(F)(F)F.O=C(O)C(F)(F)F (configuration not stated) | 114.4%
Cc1ccc(CN[C@@H]2CO[C@H](CNS(=O)(=O)c3ccccc3)[C@H]2O)cc1 | -4.281%
CNS(=O)(=O)c1csc(C(=O)NCc2sccc2C)c1 | -10.67%
CCN(CC)CCNC(=O)c1ccn(COc2cc(C)cc(C)c2)n1 | 5.075%
O=C(NCCN1CCOCC1)NCc1ncc(-c2ccccc2)o1 | 4.39%
CN(C)CCN(Cc1cccnc1)C(=O)c1ccn(-c2ccccc2)n1 | 1.059%
Cc1ccc2c(c1)c(CNC(=O)C1CCCN(CC(N)=O)C1)nn2C (configuration not stated) | -18.62%

Structure (SMILES) | Percent Effect
Cc1nc(CN2CCC3(CCCO3)CC2)c2ccccn12 | 20.84%
CCc1nnc2n1CCN(CCC(=O)Nc1cc(C)on1)C2 | -8.821%
C=C(C)COc1ccccc1CNCCc1c[nH]cn1 | -1.538%
CNc1nc2c(s1)C(=O)CN(C(=O)NCc1ccccc1)C2 | -1.017%
CN(C(=O)COC1CCCCC1)C1CCN(CC2CCOC2)CC1 (configuration not stated) | -5.016%
CC(C)NC(=O)Nc1ccc(-c2nc3c([nH]2)CCNC3)cc1 | 8.53%
CN(C(=O)CN1CCC(c2cc3ccccc3[nH]2)CC1)C1CC1 | -16.32%
CCNC(=O)CN(CC)C(=O)c1cccc(Nc2cnn(C)c2)c1 | -0.2175%
COCCNC(=O)C(C)N1CCN(C)CC1.O=C(O)C(=O)O (configuration not stated) | 114.3%
COc1ccc2nc3n(c2c1)[C@@H](CNC(=O)c1cncnc1)COC3 | -25.15%
CCN(Cc1cnc(NCc2ccccc2)nc1)C1CCS(=O)(=O)C1 (configuration not stated) | -2.242%
CN(Cc1ccncc1)C(=O)Nc1cnn(CC2CCCO2)c1 (configuration not stated) | -18.51%
O=C(O)Cn1nc(C2CC2)c2c(-c3ccco3)ccnc21 | 121.5%
CCNC(=O)c1ccc2c(c1)nc1n2CCN(C(C)C)C1 | 109.5%
Cc1cc(CN(C)C(=O)C2CCC(=O)N(CC3CCCCC3)C2)n[nH]1 (configuration not stated) | 15.57%
CCC(NC(=O)NCc1ccoc1C)c1c(C)nn(C)c1C (configuration not stated) | 3.251%
N#Cc1ccc(N2CCC(c3nc(C(F)(F)F)c[nH]3)CC2)nc1 | -13.67%
COCC(=O)N1CCC2(COCc3cnc(-c4ccccc4)nc32)C1 (configuration not stated) | -5.335%
Cc1cnn(CC2CCCN2C(=O)CCc2c(C)noc2C)c1 (configuration not stated) | 111.6%
CCN(CC)C(=O)CSc1ncc[nH]1 | 45.3%
COc1ccc(F)c(-c2cc(O)nc(N)n2)c1 | -16.24%
O=C1N(Cc2ccc(F)c(F)c2)CCCC12CCN(C1CCCCC1)C2 (configuration not stated) | -2.682%
O=C(CN1CCOc2ccc(Cl)cc21)NCc1ncc[nH]1 | -5.45%
Cc1cc(C)n(C2CCN(C(=O)c3cn4ccsc4n3)C2)n1 (configuration not stated) | -17.41%
